Results as given in patent publication US20220289795, “EFFICIENT METHOD FOR PREPARING PPR PROTEIN AND USE OF THE SAME” (EditForce, Inc., published 2022).

Biological target: T1, NL_v2_PPR11 (Artificial Sequence)
T1 chain: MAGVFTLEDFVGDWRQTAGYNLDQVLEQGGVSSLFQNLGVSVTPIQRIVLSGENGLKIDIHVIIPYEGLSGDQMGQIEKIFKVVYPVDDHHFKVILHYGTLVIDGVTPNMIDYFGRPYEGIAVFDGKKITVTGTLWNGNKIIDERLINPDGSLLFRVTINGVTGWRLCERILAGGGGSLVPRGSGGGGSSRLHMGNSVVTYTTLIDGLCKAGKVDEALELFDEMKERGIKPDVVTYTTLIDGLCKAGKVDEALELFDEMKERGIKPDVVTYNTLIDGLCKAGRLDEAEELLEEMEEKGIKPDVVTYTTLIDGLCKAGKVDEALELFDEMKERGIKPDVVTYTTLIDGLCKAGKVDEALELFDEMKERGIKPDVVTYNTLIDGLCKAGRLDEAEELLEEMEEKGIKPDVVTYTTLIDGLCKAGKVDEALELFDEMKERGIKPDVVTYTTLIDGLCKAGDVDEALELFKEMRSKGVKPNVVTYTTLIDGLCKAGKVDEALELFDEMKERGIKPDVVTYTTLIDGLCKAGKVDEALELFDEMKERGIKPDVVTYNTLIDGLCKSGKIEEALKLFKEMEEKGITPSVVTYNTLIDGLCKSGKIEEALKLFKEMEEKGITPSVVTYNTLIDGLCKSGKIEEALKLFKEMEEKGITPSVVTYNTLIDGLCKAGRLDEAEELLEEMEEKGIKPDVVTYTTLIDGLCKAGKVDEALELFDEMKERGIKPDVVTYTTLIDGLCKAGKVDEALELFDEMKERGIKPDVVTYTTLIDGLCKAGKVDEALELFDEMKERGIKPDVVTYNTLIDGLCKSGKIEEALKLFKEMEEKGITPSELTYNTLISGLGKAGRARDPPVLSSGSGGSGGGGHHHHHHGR
Assay: RPB-ELISA
Details: tags: N-terminal luciferase, C-terminal 6xHis; label: 5'-biotin; ssRNA
Experimental: RNA probes consisting of a designed 30-base sequence containing 18 bases of the target sequence and modified by biotinylation at the 5′ end (RNA_1, RNA_2, RNA_3, RNA_4, and RNA_5, SEQ ID NOS: 61 to 65) were synthesized (Grainer). To a streptavidin-coated plate (Thermo fisher), the 5′-end biotinylated RNA probes were added, reaction was allowed at room temperature for 30 minutes, and the plate was washed with a lysis buffer (20 mM Tris-HCl, pH 7.6, 150 mM NaCl, 5 mM MgCl₂, 0.5% NP-40, 1 mM DTT, 0.1% BSA). For background measurement, wells to which RNA was not added, but 100 μL of the lysis buffer, 1 μL of 100 mM DTT, and 1 μL of 40 unit/4 RNase inhibitor (Takara, 2313A) were added were also prepared. Then, 200 μL of a blocking buffer (20 mM Tris-HCl, pH 7.6, 150 mM NaCl, 5 mM MgCl₂, 0.5% NP-40, 1 mM DTT, 1% BSA) was added, and the plate surface was blocked at room temperature for 30 minutes. Then, 100 μL of E. coli lysate containing luciferase-fused PPR protein having a luminescence level of 1.5×10⁸ LU/μL was added to each well, and the binding reaction was allowed at room temperature for 30 minutes. The well was washed 5 times with 200 μL of a washing buffer (20 mM Tris-HCl, pH 7.6, 150 mM NaCl, 5 mM MgCl₂, 0.5% NP-40, 1 mM DTT). […] The background (luminescence signal value obtained with adding the PPR protein and without adding RNA) was subtracted from the luminescences of the samples to which a solution containing each RNA and PPR protein was added, and the obtained values were used as the binding powers between the PPR protein and RNA.
By using the v2 motif, PPR proteins for 23 kinds of target sequences (T_1 to T_3, and T_5 to T_24, SEQ ID NOS: […]) were prepared (NL_v2_PPR1 to 3, and NL_v2_PPR5 to 24, SEQ ID NOS: 56 to 58 and 70 to 88), and RPB-ELISA was used to analyze bindings of all the combinations. The experimental method was the same as that used in Example 3.
GGUUAGAGAUACAGUGUG showed a binding signal of 20.4 log2 luminescence.
